# Laboratory results as given in PubChem BioAssay (NCATS).
# Results filed as inconclusive are left out. A call without a number means that no potency is given here. The source made the active and inactive calls. The call rests on the fitted dose curve; in most records, active means well fitted cell-killing curve with a large enough effect; inconclusive means small, poorly fitted or top-dose-only effect, or effect the other way; inactive means flat fitted curve, though single readings scatter.
# Tested on: OV90
# Assay: Primary qHTS to identify gynecologic anti-cancer compounds using libraries of approved drugs and bioactive compounds (AID 1345084); further: nearly all actives have a fitted effect of over 55% in size
# Conditions: Gynecologic cancer cell panel viability, ATPlite luminescence, 48 h; series mostly up to 57.5 µM
# In short: (§1)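 Cells, 1,000 per well, were allowed to settle for 16 h at 37 C before compound addition. Five concentrations were tested for 48 h, and viability was read by ATPlite luminescence after 15 min at room temperature.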
# Potency means the concentration at half of the fitted maximal effect.
row,SMILES,Potency
1,C=C(C(=O)OC[C@H]1O[C@@H](OC(=O)/C=C/c2ccccc2)[C@H](O)[C@@H](O)[C@@H]1O)C(O)CO (stereo partly specified),inactive
2,COc1ccccc1C(=O)Nc1cc2c(cc1N1CCCC1)n(C)c(=O)n2C,inactive
3,Clc1cccc(COc2cncc(N3CCNCC3)n2)c1,inactive
4,CCOc1cn(-c2ccc(F)cc2C)nc1C(=O)Nc1ccc(Oc2ccnc3cc(OC)c(OC)cc23)c(F)c1,inactive
5,O=C(Nc1ccccc1Br)NC1CCN(c2ccc(C(F)(F)F)cn2)C1 (stereo unspecified),inactive
6,C=CC(C)(O)CC/C=C(/C)COC(=O)C(C)C1CCC(C)(C=C)O1 (stereo unspecified),inactive
7,Cc1noc(C)c1-c1cc(O)cc(C(O)c2ccccc2)c1 (stereo unspecified),inactive
8,COc1cccc(NCCC2(c3ccccc3)CC(C)(C)OC(C)(C)C2)c1,inactive
9,Cc1c(OCc2cccc(-c3ccc(C(=O)O)cc3)c2)cc2c(c1C)C(=O)C(C1CCCC1)C2 (stereo unspecified),inactive
10,Cn1cc(-c2ccc(S(=O)(=O)n3ccc(/C=C/C(=O)Nc4ccccc4N)c3)cc2)cn1,15.8 µM (active)
11,CC1(NC(=O)c2ccc(C#Cc3cccc(F)c3)cn2)COC1,inactive
12,O=C(NCCN1CCC(n2c(=O)[nH]c3ccccc32)CC1)c1cc2cc(F)ccc2[nH]1,inactive
13,NC(=O)CCCSc1nc(N)nc(-c2c(Cl)cc3c4c(cccc24)COC3)n1,0.708 µM (active)
14,CCN1CCC[C@@H]1CNC(=O)c1ccc2c(c1)NC(=O)c1cccc(C)c1S2,inactive
15,O=C(CNC(=O)c1cccc(C(F)(F)F)c1)N[C@@H]1CCN(Cc2ccc(Cl)cc2)C1,inactive
16,CC(=O)NC(C)c1cnc(-c2cnc(Oc3ccc(OC(C)C)cc3)s2)s1 (stereo unspecified),inactive
17,O=C(NNc1nc2cc(F)ccc2n2cccc12)c1cnccn1,5.01 µM (active)
18,C[C@@H](Nc1ncnc2[nH]c(-c3ccc(O)cc3)cc12)c1ccccc1,inactive
19,CC1=CC2/C=C(\C)CCC3OC(C)(C)OC3CCC(=O)C23C(=O)NC(CC(C)C)C3C1C (stereo unspecified),inactive
20,CC1(CO)CC2C(O)C3=C(CC(C)(O)C2C1)C(=O)OC3 (stereo unspecified),inactive

# Tested on: PA-1
# Assay: as above
# Conditions: Gynecologic cancer cell panel viability, ATPlite luminescence, 48 h; series mostly up to 57.5 µM
# In short: as §1
row,SMILES,Potency
1,Cc1ccnn1-c1ccc(C(=O)N2CCN(S(=O)(=O)c3ccc(Cl)c(C(F)(F)F)c3)CC2)cc1,inactive
2,Fc1ccc(N2CCCCC2)c(NC(=S)c2ccncc2)c1,inactive
3,O=C(Cc1c(F)cccc1F)Nc1cc(OCc2ccc(Cl)cc2)ccn1,inactive
4,CCN(c1cc(-c2ccc(CN3CCOCC3)cc2)cc(C(=O)NCc2c(C)cc(C)[nH]c2=O)c1C)C1CCOCC1,inactive
5,CCOc1cc(C(C)(C)C)ccc1C1=NC(C)(c2ccc(Cl)cc2)C(C)(c2ccc(Cl)cc2)N1C(=O)N1CCN(CCCS(C)(=O)=O)CC1 (stereo unspecified),6.31 µM (active)
6,COc1ccc(S(=O)(=O)N2CCC[C@H]2C(=O)Nc2cc(C)cc(C)c2)cc1,inactive
7,COc1cccc(-c2cc(F)ccc2C2Cc3nc(N)nc(C)c3C(=O)N2)n1 (stereo unspecified),0.355 µM (active)
8,CN(C)C(=O)Nc1cc(-c2ccccc2)ccc1N(C)C,inactive
9,COc1ccc(NC(=O)c2ccc(C(=N)N(C)C)cc2)c(C(=O)Nc2ccc(Cl)cn2)c1,inactive
10,COc1cc(O)c2c(c1)/C=C/C[C@H](O)[C@H](O)C(=O)/C=C\C[C@H](C)OC2=O,14.1 µM (active)
11,CC(C)c1cc(-c2ccc(F)c3ccccc23)nc(N)n1,inactive
12,OC[C@H]1O[C@@H](OC/C=C/c2ccc(O)cc2)[C@H](O)[C@@H](O)[C@@H]1O,inactive
13,Cn1ccc(NC(=O)c2cc(Oc3ccc(C(=O)N4CCC4)c(F)c3)c3c(c2)OC(C)(C)C3)n1,inactive
14,CC(=O)Nc1cccc(Nc2ncnc(N3CCC(OCc4ccc(OC(F)(F)F)cc4)CC3)n2)c1C,inactive
15,C=C(C(=O)OC[C@H]1O[C@@H](OC(=O)/C=C/c2ccccc2)[C@H](O)[C@@H](O)[C@@H]1O)C(O)CO (stereo partly specified),inactive
16,COc1ccccc1C(=O)Nc1cc2c(cc1N1CCCC1)n(C)c(=O)n2C,inactive
17,Clc1cccc(COc2cncc(N3CCNCC3)n2)c1,inactive
18,CCOc1cn(-c2ccc(F)cc2C)nc1C(=O)Nc1ccc(Oc2ccnc3cc(OC)c(OC)cc23)c(F)c1,inactive
19,O=C(Nc1ccccc1Br)NC1CCN(c2ccc(C(F)(F)F)cn2)C1 (stereo unspecified),inactive
20,C=CC(C)(O)CC/C=C(/C)COC(=O)C(C)C1CCC(C)(C=C)O1 (stereo unspecified),inactive
21,COc1cccc(NCCC2(c3ccccc3)CC(C)(C)OC(C)(C)C2)c1,inactive
